Publication PMC5540273 (PLoS ONE, 2017)

System: RIOK1
Details: concentration: 1 μM, replicates: in singlicate; n = 1
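Note: KINOMEscan kinase panel screen.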

Compared with `COc1cc(Nc2nccc(N3CCC(NC(=O)Nc4cccc(C(C)=O)c4)C3)n2)cc(OC)c1OC` (stereo not shown) [GSK1379753], `COc1cccc(NC(=O)NC2CCN(c3ccnc(Nc4cc(OC)c(OC)c(OC)c4)n3)C2)c1` (stereo not shown) [GSK1379763] is higher in “%Inh” value: 73% for the first, 85% for the second.

Going from `CCn1c(-c2nonc2N)nc2c(C#CC(C)(C)O)ncc(OCCCCN)c21.O=C(O)C(F)(F)F.O=C(O)C(F)(F)F` [GSK507274] to `O=C(O)C(F)(F)F.O=C(O)C(F)(F)F.O=c1[nH]ccc2nc(N[C@@H]3CCCNC3)nc(Nc3ccc(S(=O)(=O)N4CCOCC4)cc3)c12` [GSK2177277], the “%Inh” value rises from 16% to 100%.

Compared with `COc1cc(Nc2nccc(-c3c(-c4cccc(NC(=O)c5c(F)cccc5F)c4)nn4ncccc34)n2)cc(OC)c1OC` [GSK327238], `CCS(=O)(=O)c1ccc(OC)c(Nc2nccc(-c3c(-c4cccc(NC(=O)c5c(F)cccc5F)c4)nn4ncccc34)n2)c1` [GSK326180] is higher in “%Inh” value: 20% for the first, 30% for the second.

First: O=C(Nc1n[nH]c2nc(-c3ccc(O)cc3)ccc12)C1CC1 [SB-710363]
Second: COc1cccc(-c2ccc3c(NC(=O)C4CC4)n[nH]c3n2)c1 [SB-710903]
The “%Inh” value of the first is higher: 47% for the first, 38% for the second.

Compared with `O=c1[nH]cc(-c2ccc(N3CCOCC3)cc2)c2sc(-c3cn[nH]c3)cc12` [GSK2276055], `CNC(=O)c1ccccc1Nc1nc(Nc2ccc(N3CCOCC3)cc2)ncc1Cl.Cl` [GSK1576028] is higher in “%Inh” value: 37% for the first, 100% for the second.

First: O=C(Nc1cccc(-c2nn3ccccc3c2-c2ccnc(Nc3cccc(F)c3)n2)c1)c1c(F)ccc(F)c1Cl [GSK357952]
Second: Cc1ccc(F)c(C(=O)Nc2cccc(-c3nn4ccccc4c3-c3ccnc(Nc4cccc(F)c4)n3)c2)c1F [GSK361061]
The “%Inh” value of the first is higher: 24% for the first, 23% for the second.

First: CC(C)c1nc(-c2cccc(NS(=O)(=O)c3c(F)cccc3F)c2F)c(-c2ccnc(Nc3ccc(N4CCOCC4)nc3)n2)s1 [GSK2008607]
Second: CC(=O)N1CCN(c2ccc(Nc3nccc(-c4sc(C(C)C)nc4-c4cccc(NS(=O)(=O)c5cccc(Cl)c5)c4)n3)cn2)CC1 [GSK1660437]
The “%Inh” value of the first is higher: 22% for the first, 19% for the second.

Going from `O=C(Nc1cccc(-c2nn3ncccc3c2-c2ccnc(Nc3ccccc3)n2)c1)c1c(F)cccc1F` [GSK198271] to `CCCCc1nn2ncccc2c1-c1ccnc(Nc2ccc(N3CCN(C)CC3)cc2)n1` [GW684941], the “%Inh” value rises from 4% to 52%.

Going from `Cl.c1ccc(-c2ccc3c(Nc4ccc5[nH]ncc5c4)ccnc3c2)nc1` [GW440137] to `c1ccc(-c2n[nH]cc2Nc2ccnc3ccccc23)nc1` [GW694077], the “%Inh” value rises from 32% to 99.2%.

First: Cn1cc(-c2[nH]c3cc(NC(=O)[C@H](N)C4CCCCC4)cc4c3c2C=NNC4=O)cn1
Second: Cc1cccc(Nc2nc(N[C@H]3CCNC3)ncc2C(N)=O)c1.Cl [GSK2197149]
The “%Inh” value of the first is lower: 93.7% for the first, 99.8% for the second.

Compared with `c1ccc(-c2cnc3nccnn23)cc1` [AH20685], `Nc1n[nH]c2cnc(-c3ccccc3)cc12` [SB-642124] is higher in “%Inh” value: 0% for the first, 31% for the second.

Going from `CN(C)S(=O)(=O)c1cc(-c2ccc3nccc(-c4cccc(S(N)(=O)=O)c4)c3c2)cnc1N` [GSK1669921] to `C[C@@H](Oc1cc(-n2cnc3cc(-c4ccnc(NCCS(C)(=O)=O)c4)ccc32)sc1C(N)=O)c1ccccc1Cl` [GSK907232], the “%Inh” value rises from 36% to 90.6%.

First: Fc1ccc(-c2ncn(C3CCNCC3)c2-c2ccnc(Oc3ccc(-c4ccccc4)cc3)n2)cc1 [SB-245391]
Second: Nc1ncc(-c2cccnc2)c2scc(-c3ccc4c(c3)CCN4C(=O)Cc3ccccc3)c12 [GSK683281]
The “%Inh” value of the first is lower: 7% for the first, 35% for the second.

Going from `COc1cccc(C(=O)Nc2cccc(Oc3ccc4nc(NC(=O)C5CC5)cn4n3)c2)c1` to `COc1ccc(Nc2nccc(NCCNC(=O)c3cc4ccccc4s3)n2)cc1` [GSK1379896], the “%Inh” value falls from 55% to 19%.

First: Cc1occc1-c1ncc(OC[C@@H](N)Cc2c[nH]c3ccccc23)cc1-c1ccc2[nH]nc(C)c2c1.O=C(O)C(F)(F)F [GSK682037]
Second: COc1ccc(-c2coc3ccc(-c4nnc(SCc5ccc(OC)c(C(F)(F)F)c5)o4)cc23)cc1
The “%Inh” value of the first is higher: 95.1% for the first, 0% for the second.

First: Cc1ccc(S(=O)(=O)Nc2ccc(Nc3nccc(Nc4cccc5[nH]ncc45)n3)cc2)cc1 [GSK581271]
Second: Oc1cc(Nc2ccnc3cc(I)ccc23)ccc1F [GW552771]
The “%Inh” value of the first is higher: 78% for the first, 25% for the second.

First: CC(C)(C)c1ccc2nccc(Nc3cccc(O)c3)c2c1 [GW856795]
Second: COC(=O)Nc1nc2ccc(Oc3ccc(NC(=O)Nc4cc(C(F)(F)F)ccc4F)cc3)cc2n1C.Cl [GW692089]
The “%Inh” value of the first is higher: 21% for the first, 0% for the second.

First: COc1cc(Nc2ncc3c(C)nc(-c4cc5ccccc5[nH]4)n3n2)cc(OC)c1OC [GW869516]
Second: COc1cc2c(cc1OCCN1CCNCC1)ncc1c3ccc(C#N)cc3[nH]c21
The “%Inh” value of the first is lower: 35% for the first, 82% for the second.

`Cl.Cl.NCC(C(=O)Nc1cc(Br)c(-c2ccnc3[nH]ccc23)s1)c1ccccc1` (stereo not shown) [GSK1269851] was tested, and the “%Inh” value was 95.7%.
